# Experimental data reported in publication PMC7862700, “An all-to-all approach to the identification of sequence-specific readers for epigenetic DNA modifications on cytosine”.
# Assays:
# Assay in all cases: DAPPL (digital affinity profiling via proximity ligation, sequencing); 10 mM Tris-HCl pH 7.5, 50 mM NaCl, 1 mM DTT, 4% glycerol, room temperature, 30 min; GST-TFs on glutathione beads, 16-mer random dsDNA library, 0.1% formaldehyde crosslink after washing; high values mean tight binding
# FEV = biological target: T1, FEV (Homo sapiens, UniProt Q99581 1-238); settings: protein: recombinant; tags: N-terminal GST; dsDNA, one strand shown
# T1 sequence: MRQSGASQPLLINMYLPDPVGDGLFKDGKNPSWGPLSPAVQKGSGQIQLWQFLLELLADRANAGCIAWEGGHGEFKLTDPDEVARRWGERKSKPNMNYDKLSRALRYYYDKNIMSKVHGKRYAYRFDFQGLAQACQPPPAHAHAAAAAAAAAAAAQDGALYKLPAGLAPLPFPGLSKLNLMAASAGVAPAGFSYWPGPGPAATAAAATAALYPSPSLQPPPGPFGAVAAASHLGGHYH
# Outline: (§1)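 Human transcription factors were made in yeast as GST fusions, captured on glutathione beads and barcoded with DNA. With a tag-only sample included, the pool was incubated with 200 nmole of a random double-stranded 16-mer DNA library in Tris/NaCl/DTT/glycerol buffer at room temperature for 30 min, then crosslinked with 0.1% formaldehyde after washing, ligated by proximity, amplified and sequenced. For binding signal, each hexamer's read frequency for a factor is divided by its frequency for the tag-only sample.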
# ETV5 = ETV5 (Homo sapiens, UniProt P41161 1-510); settings: protein: recombinant; tags: N-terminal GST; dsDNA, one strand shown
# Outline: as §1
# HSF1 = HSF1 (Homo sapiens, UniProt Q00613 1-529); settings: protein: recombinant; tags: N-terminal GST; chain copies: 3; dsDNA, one strand shown
# Outline: as §1
# SPIC = biological target: T2, SPIC (Homo sapiens, UniProt Q8N5J4 1-248); settings: protein: recombinant; tags: N-terminal GST; dsDNA, one strand shown
# T2 sequence: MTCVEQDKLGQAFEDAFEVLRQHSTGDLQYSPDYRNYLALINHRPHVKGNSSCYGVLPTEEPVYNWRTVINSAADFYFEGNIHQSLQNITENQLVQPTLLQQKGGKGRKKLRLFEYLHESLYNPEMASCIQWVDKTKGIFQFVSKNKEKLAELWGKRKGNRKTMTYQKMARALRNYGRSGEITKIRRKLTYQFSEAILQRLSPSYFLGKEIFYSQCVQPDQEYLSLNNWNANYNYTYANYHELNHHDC
# Outline: as §1
# ELF4 = ELF4 (Homo sapiens, UniProt Q99607 1-663); settings: protein: recombinant; tags: N-terminal GST; dsDNA, one strand shown
# Outline: as §1
# ELK4 = biological target: T3, ELK4 (Homo sapiens, UniProt P28324-2 1-405); settings: protein: recombinant; tags: N-terminal GST; dsDNA, one strand shown
# T3 sequence: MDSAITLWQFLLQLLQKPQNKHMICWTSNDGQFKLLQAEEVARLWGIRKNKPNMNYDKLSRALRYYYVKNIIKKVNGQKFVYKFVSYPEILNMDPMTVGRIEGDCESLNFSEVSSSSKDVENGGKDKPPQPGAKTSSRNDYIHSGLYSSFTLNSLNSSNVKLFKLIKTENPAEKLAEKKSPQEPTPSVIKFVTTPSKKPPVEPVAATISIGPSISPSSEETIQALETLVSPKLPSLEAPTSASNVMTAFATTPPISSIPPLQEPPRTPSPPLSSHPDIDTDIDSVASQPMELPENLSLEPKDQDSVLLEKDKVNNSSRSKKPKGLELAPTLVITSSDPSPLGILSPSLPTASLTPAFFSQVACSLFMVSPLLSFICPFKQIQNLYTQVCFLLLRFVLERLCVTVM
# Outline: as §1
# ETV2 = biological target: T4, ETV2 (Homo sapiens, UniProt O00321 1-342); settings: protein: recombinant; tags: N-terminal GST; dsDNA, one strand shown
# T4 sequence: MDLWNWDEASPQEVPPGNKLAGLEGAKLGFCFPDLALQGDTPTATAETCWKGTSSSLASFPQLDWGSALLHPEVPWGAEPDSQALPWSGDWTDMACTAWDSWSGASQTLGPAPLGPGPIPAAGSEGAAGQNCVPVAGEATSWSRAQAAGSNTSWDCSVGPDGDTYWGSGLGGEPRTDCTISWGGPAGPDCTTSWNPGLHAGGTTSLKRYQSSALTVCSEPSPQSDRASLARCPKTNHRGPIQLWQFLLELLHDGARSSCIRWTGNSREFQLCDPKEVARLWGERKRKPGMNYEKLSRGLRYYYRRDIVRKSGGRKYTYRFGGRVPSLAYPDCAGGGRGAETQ
# Outline: as §1
# ELF3 = biological target: T5, ELF3 (Homo sapiens, UniProt P78545 1-371); settings: protein: recombinant; tags: N-terminal GST; dsDNA, one strand shown
# T5 sequence: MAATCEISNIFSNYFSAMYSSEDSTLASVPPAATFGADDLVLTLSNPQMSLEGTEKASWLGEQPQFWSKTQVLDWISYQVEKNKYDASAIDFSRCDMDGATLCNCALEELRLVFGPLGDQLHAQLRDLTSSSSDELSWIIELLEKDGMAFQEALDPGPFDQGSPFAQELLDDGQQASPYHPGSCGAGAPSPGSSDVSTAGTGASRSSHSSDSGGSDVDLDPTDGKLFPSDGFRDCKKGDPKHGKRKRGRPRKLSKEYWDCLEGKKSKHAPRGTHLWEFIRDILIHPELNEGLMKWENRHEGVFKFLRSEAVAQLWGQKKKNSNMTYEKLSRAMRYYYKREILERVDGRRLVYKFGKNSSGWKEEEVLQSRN
# Outline: as §1
# CRX = CRX (Homo sapiens, UniProt O43186 1-299); settings: protein: recombinant; tags: N-terminal GST; dsDNA, one strand shown
# Outline: as §1
# ETV1 = ETV1 (Homo sapiens, UniProt P50549 1-477); settings: protein: recombinant; tags: N-terminal GST; dsDNA, one strand shown
# Outline: as §1
# ERF = biological target: T6, ERF (Homo sapiens, UniProt P50548 1-548); settings: protein: recombinant; tags: N-terminal GST; dsDNA, one strand shown
# T6 sequence: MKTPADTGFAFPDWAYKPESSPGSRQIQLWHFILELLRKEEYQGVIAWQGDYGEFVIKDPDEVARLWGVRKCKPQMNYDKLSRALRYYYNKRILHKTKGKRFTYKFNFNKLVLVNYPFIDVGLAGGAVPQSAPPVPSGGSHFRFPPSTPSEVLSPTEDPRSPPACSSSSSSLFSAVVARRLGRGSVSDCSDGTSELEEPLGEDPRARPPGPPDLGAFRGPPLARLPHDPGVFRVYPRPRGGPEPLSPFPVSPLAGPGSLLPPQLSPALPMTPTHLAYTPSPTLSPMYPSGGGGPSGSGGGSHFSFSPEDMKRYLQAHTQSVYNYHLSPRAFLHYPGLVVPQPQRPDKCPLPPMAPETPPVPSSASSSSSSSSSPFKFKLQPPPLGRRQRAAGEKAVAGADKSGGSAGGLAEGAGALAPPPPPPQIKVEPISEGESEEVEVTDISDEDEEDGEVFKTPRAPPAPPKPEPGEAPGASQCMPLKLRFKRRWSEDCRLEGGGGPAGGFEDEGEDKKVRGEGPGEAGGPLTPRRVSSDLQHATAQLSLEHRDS
# Outline: as §1
# ETV3L = biological target: T7, ETV3L (Homo sapiens, UniProt Q6ZN32 1-361); settings: protein: recombinant; tags: N-terminal GST; dsDNA, one strand shown
# T7 sequence: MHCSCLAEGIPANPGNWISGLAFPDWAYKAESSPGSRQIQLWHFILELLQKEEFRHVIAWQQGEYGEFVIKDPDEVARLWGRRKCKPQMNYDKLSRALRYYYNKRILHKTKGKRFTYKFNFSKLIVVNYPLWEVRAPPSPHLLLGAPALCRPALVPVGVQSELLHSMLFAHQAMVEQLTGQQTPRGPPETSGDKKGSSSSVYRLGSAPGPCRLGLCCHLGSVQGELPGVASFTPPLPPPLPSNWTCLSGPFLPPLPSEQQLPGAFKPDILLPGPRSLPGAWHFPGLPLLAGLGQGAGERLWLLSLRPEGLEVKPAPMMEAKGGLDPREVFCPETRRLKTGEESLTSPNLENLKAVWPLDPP
# Outline: as §1
# ETS2 = biological target: T8, ETS2 (Homo sapiens, UniProt P15036 1-469); settings: protein: recombinant; tags: N-terminal GST; dsDNA, one strand shown
# T8 sequence: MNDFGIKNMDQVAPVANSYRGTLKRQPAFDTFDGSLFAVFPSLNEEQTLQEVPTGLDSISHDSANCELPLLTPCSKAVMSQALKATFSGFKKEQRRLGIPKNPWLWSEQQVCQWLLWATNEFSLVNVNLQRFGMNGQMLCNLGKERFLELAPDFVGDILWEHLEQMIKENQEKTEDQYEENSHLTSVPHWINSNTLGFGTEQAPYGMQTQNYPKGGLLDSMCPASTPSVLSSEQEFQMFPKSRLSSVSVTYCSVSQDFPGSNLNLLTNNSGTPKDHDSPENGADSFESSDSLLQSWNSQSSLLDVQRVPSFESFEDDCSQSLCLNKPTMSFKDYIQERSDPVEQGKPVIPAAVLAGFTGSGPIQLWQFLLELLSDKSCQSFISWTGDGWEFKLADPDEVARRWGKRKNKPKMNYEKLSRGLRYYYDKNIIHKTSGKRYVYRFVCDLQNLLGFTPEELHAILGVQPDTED
# Outline: as §1
# SPDEF = biological target: T9, SPDEF (Homo sapiens, UniProt O95238 1-335); settings: protein: recombinant; tags: N-terminal GST; dsDNA, one strand shown
# T9 sequence: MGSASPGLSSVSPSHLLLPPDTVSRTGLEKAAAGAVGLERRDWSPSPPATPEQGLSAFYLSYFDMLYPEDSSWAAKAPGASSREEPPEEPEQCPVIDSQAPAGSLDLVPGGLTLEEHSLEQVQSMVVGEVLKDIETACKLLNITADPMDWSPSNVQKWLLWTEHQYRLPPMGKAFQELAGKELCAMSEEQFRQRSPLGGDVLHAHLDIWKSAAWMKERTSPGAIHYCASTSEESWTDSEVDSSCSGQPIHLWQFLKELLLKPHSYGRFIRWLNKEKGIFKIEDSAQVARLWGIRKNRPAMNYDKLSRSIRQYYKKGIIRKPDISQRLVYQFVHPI
# Outline: as §1
# ETV7 = biological target: T10, ETV7 (Homo sapiens, UniProt Q9Y603 1-341); settings: protein: recombinant; tags: N-terminal GST; dsDNA, one strand shown
# T10 sequence: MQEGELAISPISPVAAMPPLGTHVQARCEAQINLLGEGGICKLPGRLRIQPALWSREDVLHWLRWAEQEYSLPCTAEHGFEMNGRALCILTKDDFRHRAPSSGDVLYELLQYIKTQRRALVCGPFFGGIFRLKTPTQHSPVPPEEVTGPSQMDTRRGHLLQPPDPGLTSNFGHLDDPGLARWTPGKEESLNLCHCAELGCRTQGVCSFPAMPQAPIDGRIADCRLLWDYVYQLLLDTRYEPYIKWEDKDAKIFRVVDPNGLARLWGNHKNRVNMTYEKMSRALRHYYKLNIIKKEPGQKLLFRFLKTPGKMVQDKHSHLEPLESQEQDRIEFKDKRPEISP
# Outline: as §1
# ELF5 = biological target: T11, ELF5 (Homo sapiens, UniProt Q9UKW6-2 1-255); settings: protein: recombinant; tags: N-terminal GST; dsDNA, one strand shown
# T11 sequence: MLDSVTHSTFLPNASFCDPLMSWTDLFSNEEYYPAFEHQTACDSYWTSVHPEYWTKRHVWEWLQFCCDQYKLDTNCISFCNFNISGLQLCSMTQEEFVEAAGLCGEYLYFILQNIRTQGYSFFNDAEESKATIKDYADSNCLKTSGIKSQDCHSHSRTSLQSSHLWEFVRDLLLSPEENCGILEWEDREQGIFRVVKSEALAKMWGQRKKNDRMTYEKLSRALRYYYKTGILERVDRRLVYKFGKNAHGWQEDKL
# Outline: as §1
# ETV3 = biological target: T12, ETV3 (Homo sapiens, UniProt P41162-2 1-143); settings: protein: recombinant; tags: N-terminal GST; dsDNA, one strand shown
# T12 sequence: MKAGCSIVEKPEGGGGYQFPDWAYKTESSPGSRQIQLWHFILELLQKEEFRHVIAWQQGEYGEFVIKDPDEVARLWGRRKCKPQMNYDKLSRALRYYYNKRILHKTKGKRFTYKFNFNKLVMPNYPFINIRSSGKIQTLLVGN
# Outline: as §1
# ETV6 = ETV6 (Homo sapiens, UniProt P41212 1-452); settings: protein: recombinant; tags: N-terminal GST; dsDNA, one strand shown
# Outline: as §1
# Chain of ETV6 (P41212 whole entry): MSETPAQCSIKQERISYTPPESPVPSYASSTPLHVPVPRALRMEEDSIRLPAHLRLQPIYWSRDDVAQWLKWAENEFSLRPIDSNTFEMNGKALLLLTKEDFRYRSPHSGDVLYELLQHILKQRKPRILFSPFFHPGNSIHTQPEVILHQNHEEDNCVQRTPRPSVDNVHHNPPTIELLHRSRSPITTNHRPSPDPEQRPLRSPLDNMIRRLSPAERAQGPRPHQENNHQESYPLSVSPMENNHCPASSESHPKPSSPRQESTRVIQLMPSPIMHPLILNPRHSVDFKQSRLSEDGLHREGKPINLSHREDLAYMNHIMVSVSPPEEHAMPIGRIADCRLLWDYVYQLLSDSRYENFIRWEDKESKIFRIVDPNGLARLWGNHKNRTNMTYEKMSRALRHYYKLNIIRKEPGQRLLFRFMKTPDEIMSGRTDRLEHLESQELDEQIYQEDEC
# Chain of ETV1 (P50549 whole entry): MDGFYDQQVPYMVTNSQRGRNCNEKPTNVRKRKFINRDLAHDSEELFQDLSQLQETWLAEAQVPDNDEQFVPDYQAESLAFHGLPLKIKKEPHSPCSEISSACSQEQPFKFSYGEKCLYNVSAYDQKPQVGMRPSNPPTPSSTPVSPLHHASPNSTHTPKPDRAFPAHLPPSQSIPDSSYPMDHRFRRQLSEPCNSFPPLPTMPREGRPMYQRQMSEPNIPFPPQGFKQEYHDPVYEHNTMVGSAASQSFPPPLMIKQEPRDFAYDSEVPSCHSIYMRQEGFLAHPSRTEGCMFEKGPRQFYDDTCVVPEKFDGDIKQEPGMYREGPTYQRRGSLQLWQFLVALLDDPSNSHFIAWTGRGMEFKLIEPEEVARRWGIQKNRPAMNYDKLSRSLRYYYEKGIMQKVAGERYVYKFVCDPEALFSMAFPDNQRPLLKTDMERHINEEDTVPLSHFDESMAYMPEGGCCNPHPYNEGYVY
# Chain of ELF4 (Q99607 whole entry): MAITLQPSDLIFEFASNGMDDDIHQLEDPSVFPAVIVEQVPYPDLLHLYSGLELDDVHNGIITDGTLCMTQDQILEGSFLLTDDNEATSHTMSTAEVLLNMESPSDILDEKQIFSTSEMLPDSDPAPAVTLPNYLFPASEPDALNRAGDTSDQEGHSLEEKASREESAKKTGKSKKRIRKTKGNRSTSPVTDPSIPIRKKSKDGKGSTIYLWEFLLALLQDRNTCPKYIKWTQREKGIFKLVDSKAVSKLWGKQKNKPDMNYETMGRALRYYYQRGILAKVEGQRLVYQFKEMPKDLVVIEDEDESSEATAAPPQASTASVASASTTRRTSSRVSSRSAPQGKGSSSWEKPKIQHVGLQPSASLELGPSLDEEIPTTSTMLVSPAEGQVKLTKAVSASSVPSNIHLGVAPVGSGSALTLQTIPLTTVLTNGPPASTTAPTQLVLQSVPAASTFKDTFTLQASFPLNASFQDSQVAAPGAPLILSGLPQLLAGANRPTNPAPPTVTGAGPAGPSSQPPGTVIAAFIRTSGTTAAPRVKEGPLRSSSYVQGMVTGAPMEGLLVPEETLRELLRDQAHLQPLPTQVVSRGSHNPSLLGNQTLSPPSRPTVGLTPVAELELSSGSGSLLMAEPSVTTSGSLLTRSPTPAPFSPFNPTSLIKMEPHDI
# Chain of ETV5 (P41161 whole entry): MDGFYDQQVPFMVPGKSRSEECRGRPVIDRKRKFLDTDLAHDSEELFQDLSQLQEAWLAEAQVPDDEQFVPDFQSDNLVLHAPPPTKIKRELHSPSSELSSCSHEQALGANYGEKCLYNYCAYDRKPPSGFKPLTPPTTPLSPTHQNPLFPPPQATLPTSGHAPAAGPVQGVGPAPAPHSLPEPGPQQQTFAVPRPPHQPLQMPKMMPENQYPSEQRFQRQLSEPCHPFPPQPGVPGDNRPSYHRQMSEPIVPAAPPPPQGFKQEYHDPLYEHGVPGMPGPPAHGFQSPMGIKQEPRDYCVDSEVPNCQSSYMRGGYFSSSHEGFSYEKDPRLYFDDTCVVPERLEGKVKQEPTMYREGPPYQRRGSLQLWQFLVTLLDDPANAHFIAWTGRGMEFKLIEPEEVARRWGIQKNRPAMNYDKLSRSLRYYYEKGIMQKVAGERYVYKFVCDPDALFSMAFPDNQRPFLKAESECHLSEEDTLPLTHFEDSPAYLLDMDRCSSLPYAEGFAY
# Chain of HSF1 (Q00613 whole entry): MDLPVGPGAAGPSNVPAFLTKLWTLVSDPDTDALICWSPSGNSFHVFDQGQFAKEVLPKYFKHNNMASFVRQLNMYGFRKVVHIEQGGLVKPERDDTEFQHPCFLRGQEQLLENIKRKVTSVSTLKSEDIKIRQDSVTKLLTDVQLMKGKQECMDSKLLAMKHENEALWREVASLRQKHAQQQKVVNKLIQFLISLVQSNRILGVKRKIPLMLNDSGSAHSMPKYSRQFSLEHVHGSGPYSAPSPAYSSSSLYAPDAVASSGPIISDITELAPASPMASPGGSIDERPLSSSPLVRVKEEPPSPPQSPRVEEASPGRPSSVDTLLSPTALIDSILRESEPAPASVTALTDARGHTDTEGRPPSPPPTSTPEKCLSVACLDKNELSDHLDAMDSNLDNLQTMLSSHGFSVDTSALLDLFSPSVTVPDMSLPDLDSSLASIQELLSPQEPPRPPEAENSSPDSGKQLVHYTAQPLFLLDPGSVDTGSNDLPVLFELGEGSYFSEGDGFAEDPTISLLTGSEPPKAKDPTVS
# Chain of CRX (O43186 whole entry): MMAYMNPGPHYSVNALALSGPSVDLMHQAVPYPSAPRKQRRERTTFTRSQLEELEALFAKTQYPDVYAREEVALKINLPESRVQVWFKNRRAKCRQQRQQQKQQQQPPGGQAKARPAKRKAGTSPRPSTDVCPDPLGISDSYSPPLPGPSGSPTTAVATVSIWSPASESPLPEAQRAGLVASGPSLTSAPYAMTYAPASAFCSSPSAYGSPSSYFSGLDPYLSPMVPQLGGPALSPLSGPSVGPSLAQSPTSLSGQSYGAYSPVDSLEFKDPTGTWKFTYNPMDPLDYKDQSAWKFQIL
sequence,measurement,setting,value
ATTTAC,binding signal,FEV,"1.3 fold enrichment (6-mer frequency, TF over GST control)"
same,binding signal,ETV5,"1.33 fold enrichment (6-mer frequency, TF over GST control)"
same,binding signal,HSF1,"1.38 fold enrichment (6-mer frequency, TF over GST control)"
same,binding signal,SPIC,"1.2 fold enrichment (6-mer frequency, TF over GST control)"
same,binding signal,ELF4,"1.33 fold enrichment (6-mer frequency, TF over GST control)"
same,binding signal,ELK4,"1.23 fold enrichment (6-mer frequency, TF over GST control)"
same,binding signal,ETV2,"1.16 fold enrichment (6-mer frequency, TF over GST control)"
same,binding signal,ELF3,"1.27 fold enrichment (6-mer frequency, TF over GST control)"
same,binding signal,CRX,"1.75 fold enrichment (6-mer frequency, TF over GST control)"
same,binding signal,ETV1,"1.22 fold enrichment (6-mer frequency, TF over GST control)"
same,binding signal,ERF,"1.27 fold enrichment (6-mer frequency, TF over GST control)"
same,binding signal,ETV3L,"1.18 fold enrichment (6-mer frequency, TF over GST control)"
same,binding signal,ETS2,"1.28 fold enrichment (6-mer frequency, TF over GST control)"
same,binding signal,SPDEF,"1.21 fold enrichment (6-mer frequency, TF over GST control)"
same,binding signal,ETV7,"1.28 fold enrichment (6-mer frequency, TF over GST control)"
same,binding signal,ELF5,"1.25 fold enrichment (6-mer frequency, TF over GST control)"
same,binding signal,ETV3,"1.29 fold enrichment (6-mer frequency, TF over GST control)"
same,binding signal,ETV6,"1.18 fold enrichment (6-mer frequency, TF over GST control)"
